Laboratory results as given in PubChem BioAssay AID1030 (National Center for Advancing Translational Sciences (NCATS), 2008).
Where “and” joins values, the source holds several entries; their conditions need not be identical. Equal values may be shown once. Among all 220,000 compounds or so, about 16,000 (7.3%) were called active. Roughly 25% stayed inconclusive and do not appear here. The list comes from a sample in which actives are over-represented; it also holds similar structures and randomly drawn compounds. A number with no mark means an inactive call. Calls follow the shape of the dose curve; as a rule, active = well fitted inhibition curve with a large enough effect (not every such curve was filed as active); inconclusive = small, poorly fitted or top-dose-only effect, or another doubt; inactive = no such curve, though single readings can be large or run the other way.

molecular target: Aldehyde dehydrogenase 1A1 (Homo sapiens) (UniProt P00352); assay: qHTS Assay for Inhibitors of Aldehyde Dehydrogenase 1 (ALDH1A1); conditions: Purified ALDH1A1, NADH fluorescence, propionaldehyde substrate; series mostly up to 75.3 µM; activity, negative = inhibition: at the top concentration;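 as to activity, negative = inhibition: plate controls were no enzyme wells and a reference inhibitor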
Potency is read from the fitted curve at half-maximal effect.

Aldehyde dehydrogenase 1A1 (Homo sapiens), sequence (P00352 whole entry, looked up): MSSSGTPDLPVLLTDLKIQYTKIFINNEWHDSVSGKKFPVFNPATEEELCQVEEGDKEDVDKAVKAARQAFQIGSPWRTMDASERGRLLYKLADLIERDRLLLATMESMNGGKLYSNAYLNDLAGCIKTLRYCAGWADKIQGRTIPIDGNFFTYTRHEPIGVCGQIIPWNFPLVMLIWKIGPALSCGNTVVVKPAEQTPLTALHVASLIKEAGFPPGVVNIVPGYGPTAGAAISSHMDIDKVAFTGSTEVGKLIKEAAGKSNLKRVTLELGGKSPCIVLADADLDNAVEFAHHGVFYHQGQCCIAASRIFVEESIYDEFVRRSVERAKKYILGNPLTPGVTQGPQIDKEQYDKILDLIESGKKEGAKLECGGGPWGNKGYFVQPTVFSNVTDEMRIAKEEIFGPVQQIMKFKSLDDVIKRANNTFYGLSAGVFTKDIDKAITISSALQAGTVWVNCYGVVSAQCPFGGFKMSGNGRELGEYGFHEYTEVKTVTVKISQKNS

SMILES | activity, negative = inhibition [%] | Potency
CC1CCN(c2ccc(S(=O)(=O)Nc3cc(C(=O)O)cc(C(=O)O)c3)cc2[N+](=O)[O-])CC1 | 5.01 | –
O=[N+]([O-])c1ccc(N/N=C/c2ccccc2)cc1 | – | 14.1 µM (active)
Cc1[nH]c2c(C(=O)N3CCCC(CCC(=O)NCc4ccccc4F)C3)cccc2c1C (stereo not drawn) | -12.1 | –
CC(C)Cn1c(CN(Cc2ccccc2)Cc2ccccc2)nc2c1c(=O)n(C)c(=O)n2C | -11.5 | –
Cc1ccc(CNC(=O)CC2Sc3ccccc3NC2=O)cc1 (stereo not drawn) | 13.1 | –
O=C(NCCCNc1ccc([N+](=O)[O-])cc1Cl)c1ccccc1F | – | 15.8 µM (active)
Cc1nn(C)c(C)c1Sc1ccccc1N | 10.7 | –
O=C(/C=C/c1cccc([N+](=O)[O-])c1)NCCSCc1ccco1 | – | 20 µM (active)
COc1cccc(C(O)Cc2nc3ccccc3n2C)c1OC (stereo not drawn) | 3.05 | –
Cc1cc(C)cc(OCC(=O)NNC(=O)CCN2C(=O)c3ccccc3C2=O)c1 | -8.44 | –
O=C(CCCN1C(=O)CCC1=O)Nc1ccc(Cl)c(C(F)(F)F)c1 | -6.6 | –
O=C(COc1ccccc1)NCc1ccc2c(c1)OCO2 | 7.72 | –
CC(C)(C)n1nc2c(c1NC(=O)c1cc3ccccc3o1)CSC2 | 9.75 | –
CN(C)S(=O)(=O)c1ccc(NC(=O)N2CCOCC2)cc1 | 7.69 | –
O=C(COC(=O)CNC(=O)c1ccccc1F)NCC(F)(F)F | 0.995 | –
COc1ccc(NC(=O)CN(C)CC(=O)Nc2cccc(C(F)(F)F)c2)cc1 | -9.9 | –
C1CC1Cc1noc(CN2CCN(CC3CC3)CC2)n1 | 2.78 | –
CCCCC/C=C\C/C=C\C/C=C\CCCCCCC(N)=O | 1.39 | –
COc1ccc2c(c1)CCc1c(C(=O)N3CCCC3)noc1-2 | – | 10 µM (active)
CC1Cc2ccccc2N1C(=O)CSc1nc2ccccc2o1 (stereo not drawn) | -5.38 | –
CC(C)(C)NC(=O)NC(=O)COC(=O)CCC1CCCCC1 | -5.33 | –
CC(C)(C)n1ncc2c(=O)n(Cc3ccc(Cl)cc3)cnc21 | 10.7 | –
CC(C(=O)NC1CCCC1)N(c1ccc(Oc2ccccc2)cc1)S(C)(=O)=O (stereo not drawn) | 6.52 | –
CCCCCCSc1nsc(N)n1 | 4.63 | –
Cc1cc(N2CCOCC2)nc2ccc(NC(=S)N3CCN(Cc4ccccc4)CC3)cc12 | -0.991 | –
CCCCn1c(=O)c(C(C)=O)c(O)c2ccccc21 | 3.26 | –

SMILES | activity, negative = inhibition [%] | Potency
CC(=O)NC1=NN(C(C)=O)C(C)(CCS(=O)(=O)c2ccc(Cl)c(Cl)c2)S1 (stereo not drawn) | -5.25 | –
Cc1cccc(CNc2cc(-c3ccccc3Cl)ncn2)c1 | -14.6 | –
Cc1cc(=O)oc(C)c1C(=O)NCCN(C)Cc1ccccc1 | -12 | –
O=C(NCCc1ccccn1)c1cc(-c2ccc(Cl)cc2)nc2ccccc12 | 6.65 | –
COc1ccc(CNC(=O)CCn2cccc2)cc1 | -2.66 | –
O=C(CSC(=S)N1CCCCC1)c1c(F)cccc1F | – | 12.6 µM (active)
CCO[C@H]1OC(C(=O)O)=C[C@@H](C2CCCCC2)[C@@H]1CCCO | -0.479 | –
COC(=O)c1ccc(COC(=O)c2cnccn2)cc1 | 11.2 | –
COc1cccc(-n2c(=O)c3c(C)c(C(=O)N(C)C)sc3n(CC(=O)NCCc3ccc(OC)c(OC)c3)c2=O)c1 | 7.95 | –
Cc1cc(C)n(C(=O)c2ccc(S(=O)(=O)N3CCCC3)cc2)n1 | -6.45 | –
Cc1ccc(C(=O)CNc2ccc(F)cc2)cc1 | – | 11.2 µM (active)
CC(C)(C)OC(=O)N/N=C/c1cn(-c2ccccc2)nc1-c1cccnc1 | -2.63 | –
C=CCOC(=O)C1=C[C@@H](c2ccccc2)C[C@@H](OCc2ccc(CO)cc2)O1 | – | 10 µM (active)
CCOC(=O)c1c(N)nn(C(=O)c2ccccc2)c1-c1ccccc1 | 6.37 | –
CC(C)(C)c1nc2ccccc2c(=O)n1N1C(=O)c2ccccc2C1=O | -5.76 | –
O=S(=O)(Nc1cc(S(=O)(=O)N2CCOCC2)ccc1N1CCCC1)c1cccs1 | – | 0.398 µM (active)
N#CCC(=O)NC(=O)NCC1CC1 | – | 3.98 µM (active) and 1.26 µM (active)
CC1=C(C(N)=O)C(c2ccc3c(c2)OCO3)n2nc(-c3cccc(C)c3)nc2N1 (stereo not drawn) | – | 3.55 µM (active)
O=C(Nc1ccccc1C(=O)N1CCOCC1)c1ccc(Cl)cc1 | 5.03 | –
COc1ccc(CCNCC(O)Cn2ccc3ccccc32)cc1OC (stereo not drawn) | 3.09 | –
Cc1[nH]c2ccccc2c1CCN(Cc1cccs1)C(=S)NC(C)(C)C | 8.44 | –
Cc1ccccc1C(=O)OC1OC(=O)C(Cl)=C1Nc1ccccc1 (stereo not drawn) | -17.1 | –
Cc1ccnc(NC(=O)c2ccc(Cl)c([N+](=O)[O-])c2)c1 | 2.29 | –
COCC(C)NC(=O)COc1nncc2ccccc12 (stereo not drawn) | 2.02 | –
CCCn1c(SCC(N)=O)nnc1C(C)C | 8.66 | –
CC(C)Oc1ccc(CC(=O)NNC(=S)Nc2ccc(Br)cc2)cc1 | – | 10 µM (active)

SMILES | activity, negative = inhibition [%] | Potency
COc1ccc(C2=CC(c3cccc(OC)c3)n3nnnc3N2)cc1 (stereo not drawn) | 3.52 | –
O=C(/C=C/c1ccco1)Nc1ccc(Oc2ccccc2)cc1 | 2.63 | –
CCc1cc(C(=O)c2ccc(OC)cc2)c(NC(=O)CN2CCN(C)CC2)s1 | 1.85 | –
O=C(c1ccc(F)cc1)c1cn(Cc2ccc(F)cc2)c2cc3c(cc2c1=O)OCCO3 | 8.6 | –
CCC(=O)Nc1cc(C(F)(F)F)ccc1N1CCCC1 | 11.1 | –
O=C(NCc1ccco1)c1ccc(NS(=O)(=O)c2cccc([N+](=O)[O-])c2)cc1 | 6.56 | –
Cc1cccc(OCc2ccc(C(=O)Nc3ccc(F)cc3)cc2)c1 | 7.42 | –
Cn1c(=O)c2c(nc(NCCc3ccccc3)n2Cc2ccccc2)n(C)c1=O | 4.03 | –
Cn1c(-c2ccccc2)c[n+]2c1CCCCC2 | 9.53 | –
CCOc1ccc(Br)cc1S(=O)(=O)Nc1cccc(S(=O)(=O)N(CC)CC)c1 | – | 11.2 µM (active)
CN(C)c1nc(N)nc(CSc2nnnn2-c2cccc3ccccc23)n1 | – | 7.94 µM (active)
O=C(NCc1ccc2c(c1)OCO2)c1sccc1Br | -7.89 | –
COc1ccc(-c2nn3c(-c4ccccc4)nnc3s2)cc1OC | – | 25.1 µM (active)
Cn1cnnc1SCc1nnc(-c2ccccc2Br)o1 | -2.2 | –
Cc1cccc(-n2c(Cc3cc(=O)[nH]c(=O)[nH]3)nnc2SCC(=O)Nc2cccc(C(F)(F)F)c2)c1 | -2.03 | –
C=CCn1c2ccccc2c2nnc(SC(CC)C(=O)Nc3nc(C)c(C(=O)OCC)s3)nc21 (stereo not drawn) | -8.14 | –
O=C(NCC1CCC(C(=O)O)CC1)OCc1ccccc1 (stereo not drawn) | -0.584 | –
Cc1c(NC(=S)Nc2ccccc2)c(=O)n(-c2ccccc2)n1C | -0.293 | –
O=c1c2ccccc2c(-c2ccccc2)nn1-c1ccccn1 | 8.22 | –
CCOC(=O)C1(Cc2cccc(OC)c2)CCCN(S(=O)(=O)c2cccnc2)C1 (stereo not drawn) | -6.96 | –
COC(=O)c1c(NC(=O)CN(c2ccc(C)c(C)c2)S(C)(=O)=O)sc2c1CCCC2 | -27.4 | –
CCN(CC)CCCSc1nc2ccccc2s1 | -13.5 | –
COc1cc2sc(C)nc2cc1C | -4.43 | –
COc1ccc2c(c1)c(=O)c(C(=O)c1ccc(Cl)cc1)cn2CC(=O)Nc1ccc(F)cc1 | -1.25 | –
Cc1cccc(NC(=O)CSC(N)=O)c1C | – | 7.08 µM (active)
CC1=NNC(=O)C1CCC(=O)N/N=C\c1ccc(Cl)c(Cl)c1 (stereo not drawn) | 7.58 | –

SMILES | activity, negative = inhibition [%] | Potency
Cc1cc(C)c(C2C3=C(Nc4c2c(C)nn4-c2ccccn2)c2ccccc2C3=O)c(C)c1 (stereo not drawn) | -2.06 | –
O=C(NNC(=S)NCc1ccccc1)c1ccc(OC(F)F)cc1 | -3.55 | –
O=CN1CCN(C2CC(=O)N(c3ccc4c(c3)OCO4)C2=O)CC1 (stereo not drawn) | – | 12.6 µM (active)
O=C(CSc1c2c(nc3ccc(Cl)cc13)CCCC2)NCc1ccco1 | -7.39 | –
COc1ccc(OCC(=O)OCC(=O)Nc2ccc(S(=O)(=O)N3CCCCC3)cc2)cc1 | – | 10 µM (active)
COc1ccc(OC)c(N=Cc2c(O)[nH]c3ccccc23)c1 | -3.97 | –
O=C(Nc1ncc2c(n1)CC(c1ccco1)CC2=O)c1ccc(Cl)cc1 (stereo not drawn) | – | 10 µM (active)
Cc1noc(C)c1S(=O)(=O)Nc1ccc(C(=O)N2CCN(c3ccc(F)cc3)CC2)cc1 | 20.4 | –
COc1ccc(CCNC(=O)CSc2nc3[nH]ncc3c(=O)n2-c2cccc(C(F)(F)F)c2)cc1OC | 3.85 | –
CCO[C@@H]1OC(C(=O)N2CCOCC2)=C[C@H](C)[C@H]1CCCO | 2.13 | –
O=C(COC(=O)c1ccccc1F)Nc1cc(S(=O)(=O)N2CCOCC2)ccc1N1CCCC1 | -11.1 | –
COc1ccc(C2OCC3(CO2)SC(=O)NC3=O)cc1OC (stereo not drawn) | 2.24 | –
O=C(Nc1ccc(Cl)cc1)N1CCc2[nH]c3ccccc3c2C1 | 3.97 | –
O=C(O)c1cc(Cl)c(Cl)cc1C(=O)Nc1cccc2ncccc12 | 2.26 | –
COc1cc(OC)c(C2=NOC(C(=O)Nc3c(C)n(C)n(-c4ccccc4)c3=O)C2)cc1Cl (stereo not drawn) | 5.57 | –
Cc1cc([N+](=O)[O-])nn1CCCC(=O)Nc1cccnc1Cl | 5.05 | –
CSCCC(NC(=O)C1CCC(C)CC1)C(=O)NCc1ccco1 (stereo not drawn) | 5.15 | –
Cc1cccc(NC(=S)NC23CN4CN(CN(C4)C2)C3)c1 | 4.51 | –
S=C(Nc1cccc(Br)c1)N1CCn2cccc2C1c1cccnc1 (stereo not drawn) | -6.93 | –
c1ccc(CN=C2Nc3ccccc3CS2)nc1 | 0.764 | –
CCOC(=O)c1sc(=S)n2c1[nH]c(=O)c1ccc(C(=O)OC)cc12 | – | 8.91 µM (active)
C#CCOCCOCCOCCNc1nc(N2CCN(C(=O)[C@H](CCC(=O)O)n3cc(C(N)CO)nn3)CC2)nc(N2CCN(C(=O)[C@H](Cc3ccc(O)cc3)n3cc(C(N)[C@H](C)CC)nn3)CC2)n1 (stereo partly drawn) | -1.39 | –
COc1ccc(Br)c2c1C(=O)CC2 | 2.29 | –
CC1CN(Cc2nc3c(c(=O)n(C)c(=O)n3C)n2Cc2cccc(Cl)c2)CC(C)O1 (stereo not drawn) | 2.02 | –
CN1C(=O)/C(=C\c2cc(Br)cs2)c2ccccc21 | -2.78 | –
